Experimental data from PubChem BioAssay (NCI).
“And” between values parts separate entries of the source, which are not always exact repeats. Equal values may be shown once. This is part of a sample that, as a whole, favours compounds with a hit. Of some 83,000 tested, about 20% had one in any assay.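 Cells were grown in 96-well plates and exposed to the test compound at a single concentration for 48 hours; results are reported as percent growth, with values below 10 considered active.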 A number with no mark means an inactive call. The source made the active and inactive calls.

Assays:
Assay in all cases: NCI-60 one-dose screen, 48 h (100 = growth as untreated, 0 = no growth, -100 = all killed)
Conditions in all cases: 10 µM unless noted
HCT-15 colon = tested on: HCT-15 colon
HT29 colon = tested on: HT29 colon
SNB-75 CNS = tested on: SNB-75 CNS
SNB-19 CNS = tested on: SNB-19 CNS
U251 CNS = tested on: U251 CNS
PC-3 prostate = tested on: PC-3 prostate
SK-MEL-5 melanoma = tested on: SK-MEL-5 melanoma
UACC-62 melanoma = tested on: UACC-62 melanoma
LOX IMVI melanoma = tested on: LOX IMVI melanoma
SK-MEL-28 melanoma = tested on: SK-MEL-28 melanoma

| SMILES | growth (HCT-15 colon) | growth (HT29 colon) | growth (SNB-75 CNS) | growth (SNB-19 CNS) | growth (U251 CNS) | growth (PC-3 prostate) | growth (SK-MEL-5 melanoma) | growth (UACC-62 melanoma) | growth (LOX IMVI melanoma) | growth (SK-MEL-28 melanoma) |
| --- | --- | --- | --- | --- | --- | --- | --- | --- | --- | --- |
| COc1ccc(NC(=O)Nc2ccccc2CNc2nc(Nc3ccc(OCCN4CCCC4)cc3)ncc2Cl)cc1 | 5.09% (active) | 3.08% (active) | -47.8% (active) | 33.9% | -15.2% (active) | 23.3% | -40.6% (active) | -53.4% (active) | -99% (active) | -77.7% (active) |
| Cc1ccc(S(=O)(=O)OC[C@@]2(C)CC[C@]3(C)CC[C@]4(C)C(=CC[C@@H]5[C@@]6(C)CCCNC(C)(C)[C@@H]6CC[C@]54C)[C@@H]3C2)cc1 | -89.7% (active) | -88.2% (active) | -57.1% (active) | -16.7% (active) | -89.6% (active) | -10.3% (active) | 40.1% | -69.2% (active) | -99.5% (active) | 55.6% |
| CN(C)CCCn1c2c(c3ccc(N4CCNCC4)cc3c1=O)C(=O)c1ccccc1-2 | -36.5% (active) | -52.4% (active) | 22.3% | -13.9% (active) | -54.1% (active) | -34.7% (active) | 28.7% | 51.8% | -90% (active) | 59.7% |
| CCN1CCN(C(=O)[C@]23CC[C@@H](C)[C@H](C)[C@@H]2C2=CC[C@@H]4[C@@]5(C)CCC(=O)C(C)(C)[C@@H]5CC[C@@]4(C)[C@]2(C)CC3)CC1 | 8.58% (active) | -12% (active) | -3.49% (active) | 20.9% | -44.9% (active) | 4.66% (active) | -84.1% (active) | -46.1% (active) | -85.2% (active) | -64.7% (active) |
| Cc1ccc(C(=O)N(CCCN)[C@@H](c2nc3cc(Cl)ccc3c(=O)n2Cc2ccccc2)C(C)C)cc1 | -50% (active) | 0.611% (active) | -18.7% (active) | 5.11% (active) | -65% (active) | 16.4% | -94.2% (active) | -79.6% (active) | -90% (active) | -31% (active) |
| COc1ccc(-c2cc(-c3cc(OC)c(OC)c(OC)c3)c(C#N)c(=O)n2CCCCC(=O)O)cc1 | 77.3% | 99.4% | 51.8% | 96.3% | 91.5% | 90.9% | 93.6% | 89.8% | 78.6% | 112% |
| COc1ccc(-c2cc(-c3cccnc3)nc3sc4c(Cl)nnnc4c23)cc1OC | 69.9% | 87.9% | 81.5% | 95.6% | 92.1% | 81.1% | 84.4% | 81% | 36.4% | 112% |
| Cc1oc2c(Cc3ccc(NC(=O)c4ccc(Cl)cc4)cc3)ncnc2c1C(=O)NO | 103% | 89.6% | 106% | 105% | 104% | 97.7% | 86.1% | 89.9% | 102% | 107% |
| Cc1ccc(S(=O)(=O)OC[C@@]2(C)CC[C@]3(C)CC[C@]4(C)C(=C3C2)C=C[C@@H]2[C@@]3(C)CCCNC(C)(C)[C@@H]3CC[C@]24C)cc1 | -74.5% (active) | -69.2% (active) | 82.9% | 47.8% | -95.9% (active) | 43.5% | 76.5% | 61.1% | -99.2% (active) | 96.7% |
| CCc1c2c(nc3ccc(OCc4ccc(B5OC(C)(C)C(C)(C)O5)cc4)cc13)-c1cc3c(c(=O)n1C2)COC(=O)[C@]3(O)CC | 32.9% | 10.2% | 5.99% (active) | 8.91% (active) | -8.07% (active) | 26.9% | -54.8% (active) | -40.7% (active) | -55.2% (active) | 32.8% |
| Cc1nonc1-c1ccc2c(c1)OCO2 | 97.5% and 107% | 102% and 107% | 96.3% and 96.6% | 112% and 95.7% | 93.7% and 108% | 96% | 99.3% and 101% | 110% and 97.7% | 94.5% and 98.4% | 118% and 169% |
| Fc1ccccc1-c1cnn2cc(-c3ccccc3)cnc12 | 90.5% | 105% | 81.7% | 94.1% | 98.9% | 88.5% | 101% | 91.5% | 98.7% | 113% |
| COc1ccc(/C(C)=C(\c2ccc(OCCN3CCCCCC3)cc2)c2ccc(OC(=O)C3CCCCC3)cc2)cc1 | -76.7% (active) | -71% (active) | -11.1% (active) | 3.58% (active) | -84.9% (active) | -49.8% (active) | -99.7% (active) | -73.7% (active) | -93.5% (active) | -84.5% (active) |
| COC(=O)c1[nH]nc(OC)c1C1(C(C#N)c2nc3ccccc3s2)CCCc2ccccc21 (stereo not given) | 102% | 95.8% | 86.4% | 96.7% | 96.5% | 79.5% | 97.8% | 79.6% | 95% | 78.9% |
| Cc1ccc(-c2nc3nc(-c4ccccc4)nc(N4CCN(S(=O)(=O)c5ccccc5)CC4)c3o2)cc1 | 103% | 97.7% | -17.2% (active) | 32.9% | 78.9% | 96.4% | 95% | 101% | 96.7% | 106% |
| O=C(O)C1C2CCC1C(O)C2 (stereo not given) | 106% and 103% | 102% | 101% and 92.9% | 102% and 108% | 94.6% and 99.6% | 110% and 95.9% | 101% and 110% | 110% and 108% | 95.4% and 95.5% | 104% and 110% |
| O=c1oc2c(Br)cc(Br)cc2cc1-c1cc(-c2ccc(-c3cc(-c4cc5cc(Br)cc(Br)c5oc4=O)nc(-c4cc5cc(Br)cc(Br)c5oc4=O)c3)cc2)cc(-c2cc3cc(Br)cc(Br)c3oc2=O)n1 | 111% | 90.8% | 105% | 101% | 107% | 97.5% | 108% | 102% | 99.5% | 112% |
| Cn1cc(-c2csc(-c3c[nH]c4ccc(F)cc34)n2)c2cnccc21 | -69.7% (active) | -52.6% (active) | -89.1% (active) | 14.3% | -74.6% (active) | 20.5% | -97% (active) | -78.5% (active) | -90.4% (active) | -95.9% (active) |
| COc1ccc(/C=N/C2=C(C#N)C(c3ccccc3)c3c(ccc4ccccc34)O2)cc1 (stereo not given) | 22.5% | 5.31% (active) | -39.4% (active) | 22.9% | 24.1% | 23.3% | 20.8% | 37.3% | 28.5% | 64.7% |
| COc1ccc(Nc2nn3c(SCC(=O)c4ccc(C)cc4)nnc3s2)cc1 | 105% | 105% | 95.7% | 98.8% | 106% | 85.5% | 95.4% | 83.7% | 95.9% | 109% |
| COc1ccc(-c2ccc(-c3ccc(C(=N)N)cn3)o2)cc1Cl | 18.7% | 4.81% (active) | 89.3% | 40% | 0.889% (active) | 46.1% | 12% | 86.5% | -71% (active) | 70.1% |
| Cc1nnc(NS(=O)(=O)c2ccc(N=Nc3ccc(N)nc3N)cc2)s1 | 99.7% and 107% | 108% and 104% | 92% and 89.6% | 100% and 112% | 105% and 106% | 93.8% and 98.2% | 117% | 97% and 111% | 93.2% and 101% | 111% and 116% |
| CCOC(=O)CC1CSC(c2cccc(Cl)c2)=N1 (stereo not given) | 106% | 102% | 106% | 106% | 102% | 103% | 100% | 101% | 95.7% | 110% |
